In PubChem BioAssay AID2778 (National Center for Advancing Translational Sciences (NCATS), 2010):
Inconclusive results are not listed. Values without a mark were called inactive. Activity calls are given as the source filed them. The call rests on the fitted dose curve; in most records, active means well fitted inhibition curve with a large enough effect; inconclusive means small, poorly fitted or top-dose-only effect, or effect the other way; inactive means flat fitted curve, though single readings scatter. Positions of bridges follow the written chain, without caps; N, C: chain ends. Non-standard residues stand in square brackets, D forms with d. Residues, ends and D or L forms follow the SMILES beside them. ξ: configuration not given here. *: point of attachment. Octanoyl(6-Me) = CCC(C)CCCCC(=O)*; ξThr(3R) = C[C@@H](O)C(N)C(=O)O; dDab = NCC[C@@H](N)C(=O)O; Dab = NCC[CH](N)C(=O)O

Target: Menin (Homo sapiens) (UniProt O00255)
Assay: Confirmation of Inhibitors Targeting the Menin-MLL Interaction in MLL Related Leukemias: Confirmation in an HTRF (commercial TR-FRET) Assay using His-tagged menin and biotin-labeled MLL peptide
Settings: His-menin / biotin-MLL peptide binding; series mostly up to 126 µM; activity change, negative = inhibition: at the top concentration
Procedure, shortened: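 HTRF: His6-menin (200 nM) and biotin-MLL-w.t. peptide (80 nM) preincubated 15 min, then compounds 1 hr at ambient, before Eu-cryptate anti-His (3.5 nM) and streptavidin-XL665 (10 nM) for 1 h; 50 mM Tris-HCl pH 7.5, 50 mM NaCl, 1 mM DTT, BSA.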
On the % scale 0 is the no-effect control and ±100 the full control effect; potency means the concentration at half of the fitted maximal effect.

Chain of Menin (Homo sapiens) (O00255 whole entry, looked up): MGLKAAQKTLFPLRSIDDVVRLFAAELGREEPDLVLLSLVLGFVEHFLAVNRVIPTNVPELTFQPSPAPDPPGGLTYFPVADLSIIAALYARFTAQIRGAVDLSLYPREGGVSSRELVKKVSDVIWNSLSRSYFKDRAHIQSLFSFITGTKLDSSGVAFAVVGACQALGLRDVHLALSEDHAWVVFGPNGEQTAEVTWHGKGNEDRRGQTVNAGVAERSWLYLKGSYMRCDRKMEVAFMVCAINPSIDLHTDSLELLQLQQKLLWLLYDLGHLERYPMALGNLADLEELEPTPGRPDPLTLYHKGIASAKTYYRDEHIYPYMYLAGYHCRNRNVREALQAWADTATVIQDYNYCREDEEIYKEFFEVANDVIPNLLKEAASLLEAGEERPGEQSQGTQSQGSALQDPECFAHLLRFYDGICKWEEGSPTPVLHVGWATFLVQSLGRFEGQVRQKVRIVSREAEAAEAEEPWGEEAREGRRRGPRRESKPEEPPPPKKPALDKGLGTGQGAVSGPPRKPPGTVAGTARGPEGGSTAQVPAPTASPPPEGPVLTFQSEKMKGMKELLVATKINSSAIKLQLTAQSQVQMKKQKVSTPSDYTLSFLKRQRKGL

Compared with `CC(=O)NC1C(=O)N(CCN2CCOCC2)c2ccc(F)cc21` (centres undefined), `O=C(N1CCOCC1)N1CCN(S(=O)(=O)c2ccc(Cl)cc2)CC1` is higher in “activity change, negative = inhibition” value: -3.85% for the first, 5.87% for the second.

First: Fc1ccccc1C1c2cccn2CCN1C(=S)Nc1ccc(Br)cc1 (centres undefined)
Second: O=C(Nc1nnc(-c2ccccc2SCc2ccccc2)s1)Nc1ccccc1F
The “activity change, negative = inhibition” value of the first is higher: -15.8% for the first, -20.5% for the second.

First: c1ccc2c(c1)NCC1CCCN21 (centres undefined)
Second: COc1cccc(NC(=O)N2CCCc3ccccc32)c1
The “activity change, negative = inhibition” value of the first is lower: -0.883% for the first, 4.66% for the second.

Compared with `CCc1ccc(CNC(=O)CCS(=O)(=O)Cc2ccccc2F)cc1`, `COc1ccc(N(C(=O)c2ccncc2)S(=O)(=O)c2ccc(Cl)cc2)cc1` is higher in “activity change, negative = inhibition” value: 3.6% for the first, 8.53% for the second.

Going from `CC(=O)c1c(O)cc(O)cc1CC(=O)O` to `CCCNC(=O)c1ccc2c(=O)c(O)c(C)[nH]c2c1`, the “activity change, negative = inhibition” value falls from 2.69% to 1.6%.

Compared with `COc1ccc(Cn2nnnc2C(c2ccccc2)N2CCN(C3CCCC3)CC2)cc1` (centres undefined), `C=C(C)[C@@H]1CC=C(CN2CCN(Cc3ccccc3)CC2)CC1` is higher in “activity change, negative = inhibition” value: 2.29% for the first, 4.46% for the second.

Going from `c1ccc(-c2ccc(-c3csnn3)cc2)cc1` to `Clc1ccc(-c2nnc(-c3ccccc3)nc2-c2c[nH]c3ccccc23)cc1`, the “activity change, negative = inhibition” value falls from -8.86% to -19.6%.

Compared with `COc1ccc(CCNCc2cc(C)n(-c3ccc(OC)cc3)c2C)cc1`, `COc1ccc2[nH]c(=O)c(CN(Cc3cccs3)C(=S)Nc3cccc(C)c3)cc2c1` is lower in “activity change, negative = inhibition” value: 7.98% for the first, -20% for the second.

Going from `CCC(C)CCCCC(=O)NC(CCN)C(=O)NC(C(=O)NC(CCN)C(=O)NC1CCNC(=O)C(C(C)O)NC(=O)C(CCN)NC(=O)C(CCN)NC(=O)C(CC(C)C)NC(=O)C(Cc2ccccc2)NC(=O)C(CCN)NC1=O)C(C)O` (centres undefined) ({Octanoyl(6-Me)}-[Dab]T[Dab][Dab][Dab]FL[Dab][Dab]T; lactam 4-C; configuration not given here) to `Cc1[nH]nc(-c2ccc(OCc3cnn(-c4ccccc4)c3)c(C)c2O)c1Oc1ccccc1`, the “activity change, negative = inhibition” value rises from -21.9% to -21.4%.

Compared with `CCCn1c(C2CCCN2c2nc(C)cs2)nc2cc(Cl)c(Cl)cc21` (centres undefined), `CN(C)c1ccc(N=Nc2ccc(C(=O)O)cc2)cc1` is higher in “activity change, negative = inhibition” value: 1.08% for the first, 4.67% for the second.

First: CCCc1cc(=O)oc2c3c(c(Cl)cc12)OCN(CCCO)C3
Second: Cc1ccc(/C=C2\SC(=S)N(CC(=O)Nc3ncc(Cc4ccccc4Cl)s3)C2=O)cc1
The “activity change, negative = inhibition” value of the first is higher: -14.5% [at 383 µM] for the first, -18.7% [at 383 µM] for the second.

Going from `Cc1cnc(NC(=O)C2C(=O)c3ccccc3S(=O)(=O)N2C)s1` (centres undefined) to `Cc1ccccc1-c1cncnc1NC1CCNCC1`, the “activity change, negative = inhibition” value falls from -8.7% [at 383 µM] to -14.4% [at 383 µM].

First: O=C(Cn1nc(-c2ccccc2)ccc1=O)N1CCCCC1
Second: Cc1cc2ccccc2nc1SCC(=O)Nc1nc(-c2ccccc2)cs1
The “activity change, negative = inhibition” value of the first is higher: 3.9% [at 383 µM] for the first, -6.54% [at 383 µM] for the second.

Going from `COc1ccc(-c2cc(-c3ccc(C)cc3)n[nH]2)c(O)c1` to `CCOc1ccc(-c2nn(-c3ccccc3)cc2/C=C2\SC(N)=NC2=O)cc1C`, the “activity change, negative = inhibition” value falls from -10.7% [at 383 µM] to -18.9% [at 383 µM].

Going from `O=C(O)c1ccccc1NS(=O)(=O)c1cccc(-n2sc3ccccc3c2=O)c1` to `Cc1c(CCOC(=O)CC23CC4CC(CC(C)(C4)C2)C3)sc[n+]1Cc1ccc([N+](=O)[O-])cc1`, the “activity change, negative = inhibition” value rises from -24.1% [at 383 µM] to -18.3% [at 383 µM].

With `CCOc1cc(C(c2c(C)[nH][nH]c2=O)c2c(C)[nH][nH]c2=O)cc(Br)c1OC` the “activity change, negative = inhibition” value was -4.43% [at 383 µM].

For `O=C(O)CSc1cc(NS(=O)(=O)c2ccc(Br)cc2)c2ccccc2c1O`, the Potency was 89.1 µM (active).
`CCOc1cc(CNCCc2ccc(S(N)(=O)=O)cc2)ccc1OCc1ccccc1` was tested, and the Potency was 251 µM (active).

With `CCC(C)CCCCC(=O)N[C@@H](CCN)C(=O)N[C@H](C(=O)N[C@@H](CCN)C(=O)N[C@H]1CCNC(=O)C([C@@H](C)O)NC(=O)[C@@H](CCN)NC(=O)[C@H](CCN)NC(=O)[C@H](CC(C)C)NC(=O)[C@@H](CC(C)C)NC(=O)[C@H](CCN)NC1=O)[C@@H](C)O` (stereo partly drawn) ({Octanoyl(6-Me)}-[Dab]T[Dab][Dab][Dab][dL]L[Dab][dDab][ξThr(3R)]; lactam 4-C) the “activity change, negative = inhibition” value was -4.21% [at 62.9 µM].
